Among the data in PubChem BioAssay (Tox21) are Potency and outcome values, retold here.

The structures appear in SMILES notation. “And” between values parts separate entries of the source, which are not always exact repeats. Equal values may be shown once. Results filed as inconclusive are left out. Where a structure was tested more than once in an assay, its records may differ in their call. The source made the active and inactive calls. Unless noted, calls come from the whole dose curve; as a rule, active = well fitted curve in the direction sought with a large enough effect in the repeat runs; inconclusive = weak or mixed curves; inactive = no such curve, though single readings can be large; an effect the other way counts as inactive or inconclusive.

A short description of experiment [1]: qHTS assay to identify small molecule agonists of the estrogen receptor alpha (ER-alpha) signaling pathway in the presence of an antagonist - cell viability counter screen (AID 1259386).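 Note: cells exposed to compounds for 22 h at 37 °C before the viability read; nearly all actives have a fitted effect of over 30% in size.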 Note: potency is the fitted concentration of half-maximal effect. The procedure, abridged: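 Viability counter screen using VM7Luc4E2 (full-length ER-alpha, four ERE-luciferase). The cells were treated with compounds alongside ICI-182,780 10.0nM for 22hr, and live-cell protease fluorescence was quantified with CellTiter-Fluor.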
In general terms: Quantitative high-throughput screening tests each substance at several concentrations.

Experiment [2] has as its target Progesterone receptor (Homo sapiens) (UniProt P06401). Nature of the experiment: qHTS assay to identify small molecule agonists of the progesterone receptor (PR) signaling pathway (AID 1346784; calls by dose curve; note: nearly all actives have a fitted effect of over 30% in size). The procedure, abridged:
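Compounds were tested for PR agonism in HEK 293T cells bearing a beta-lactamase gene under UAS control. Treatment lasted 16 hr at 37C; signal came from fluorescence of a FRET substrate.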

For experiment [3] the target is unchanged. Nature of the experiment: qHTS assay to identify small molecule antagonists of the progesterone receptor (PR) signaling pathway (AID 1346795; active = well fitted inhibition curve with a large enough effect in the signal ratio in the repeat runs, not every such curve was filed as active; the % refers to the signal ratio; note: potency is the fitted concentration of half-maximal effect). An outline of the steps: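 In HEK293T cells bearing the PR-UAS-bla reporter, compound effects on promegestone-driven (1 nM) beta-lactamase expression are assessed after 16 hr using a fluorescent FRET substrate incubated 2 hr at room temperature.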

Experiment [4] in a line: qHTS assay to identify small molecule antagonists of the TGF-beta/Smad signaling pathway - cell viability counter screen (AID 1346824). Note: nearly all actives have a fitted effect of over 50% in size. Note: potency is the fitted concentration of half-maximal effect. An outline of the steps: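 SBE-bla HEK 293T cells were plated overnight at 37 C, then given compounds in DMSO plus TGF-beta1 (added as 0.25 ng/mL solution) for 5 hr. After the bla read, CellTiter-Glo was added to the same wells and luminescence read after 30 min at room temperature.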

A short description of experiment [5]: qHTS assay to identify small molecule agonists of the TGF-beta/Smad signaling pathway - cell viability counter screen (AID 1346829). Note: nearly all actives have a fitted effect of over 45% in size. Note: potency is the fitted concentration of half-maximal effect. The procedure, abridged:
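HEK 293T SBE-bla line, 5 hr compound exposure at 37 C, multiplexed CellTiter-Glo viability read by luminescence.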

Experiment [6] is described as follows: qHTS assay to identify small molecule antagonists of the progesterone receptor (PR) signaling pathway - cell viability counter screen (AID 1346798). Note: nearly all actives have a fitted effect of over 50% in size. Note: potency is the fitted concentration of half-maximal effect. The procedure, abridged: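 Following a 4 hr attachment, PR-UAS-bla HEK293T cells in charcoal-stripped FBS medium were exposed to compounds with R5020 for 16 hr; CellTiter-Glo was added and luminescence read after 30 min at room temperature.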

A short description of experiment [7]: qHTS assay to identify small molecule agonists of the TGF-beta/Smad signaling pathway (AID 1346859; active = well fitted activation curve with a large enough effect in the signal ratio in the repeat runs, not every such curve was filed as active; the % refers to the signal ratio; note: series mostly up to about 77 µM). An outline of the steps:
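Each well held 4,000 SBE-bla HEK 293T cells incubated overnight before compound addition; 5 hr later the cleavable FRET substrate went on for 2 hr at room temperature, and fluorescence was read at two emissions.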

Experiment [8] concerns the target Thyrotropin-releasing hormone receptor (Homo sapiens) (UniProt P34981). Nature of the experiment: qHTS assay to identify small molecule antagonists of the thyrotropin-releasing hormone receptor (TRHR) signaling pathway (AID 1346877; active = well fitted inhibition curve with a large enough effect in the repeat runs, not every such curve was filed as active; note: series mostly up to about 51 µM). The procedure, abridged:
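Following an 18 h incubation at 37 °C and a 2 h calcium dye load, TRHR-HEK293 cells were exposed to compound (5 min, room temperature) and challenged with TRH, 1 nM final.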

Experiment [9] shares this target. Nature of the experiment: qHTS assay to identify small molecule agonists of the thyrotropin-releasing hormone receptor (TRHR) signaling pathway (AID 1346891; calls by dose curve; note: potency is the fitted concentration of half-maximal effect; for activation: series mostly up to about 58 µM). The procedure, abridged: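 Screening of agonists relied on calcium signalling in HEK293 cells expressing human TRHR: dye loading 2 h at 37 °C preceded compound addition and a 3-min fluorescence time course.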

Experiment [10] is described as follows: qHTS assay to identify small molecule agonists of the progesterone receptor (PR) signaling pathway - cell viability counter screen (AID 1346799; calls by dose curve; note: nearly all actives have a fitted effect of over 45% in size; note: potency is the fitted concentration of half-maximal effect). An outline of the steps:
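Here, 3,000 PR-UAS-bla HEK293T cells per well were treated with compounds for 16 hr after a 6 hr preincubation at 37C and 5% CO2; cell viability is the CellTiter-Glo luminescence signal.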
% is set by controls: 0 for no effect and ±100 for the full control effect.

Sequence of Thyrotropin-releasing hormone receptor (Homo sapiens) (P34981 whole entry, looked up): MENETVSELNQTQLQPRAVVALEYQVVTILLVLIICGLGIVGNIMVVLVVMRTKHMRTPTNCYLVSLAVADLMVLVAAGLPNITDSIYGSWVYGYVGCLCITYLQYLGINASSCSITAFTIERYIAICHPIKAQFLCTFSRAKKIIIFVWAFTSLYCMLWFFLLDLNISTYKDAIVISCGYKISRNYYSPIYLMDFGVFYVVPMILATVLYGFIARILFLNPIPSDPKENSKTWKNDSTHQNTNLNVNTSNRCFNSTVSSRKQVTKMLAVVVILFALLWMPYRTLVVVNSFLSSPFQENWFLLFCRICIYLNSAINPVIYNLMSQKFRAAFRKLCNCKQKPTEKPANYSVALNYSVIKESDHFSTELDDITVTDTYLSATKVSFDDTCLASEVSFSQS
Sequence of Progesterone receptor (Homo sapiens) (P06401 whole entry, looked up): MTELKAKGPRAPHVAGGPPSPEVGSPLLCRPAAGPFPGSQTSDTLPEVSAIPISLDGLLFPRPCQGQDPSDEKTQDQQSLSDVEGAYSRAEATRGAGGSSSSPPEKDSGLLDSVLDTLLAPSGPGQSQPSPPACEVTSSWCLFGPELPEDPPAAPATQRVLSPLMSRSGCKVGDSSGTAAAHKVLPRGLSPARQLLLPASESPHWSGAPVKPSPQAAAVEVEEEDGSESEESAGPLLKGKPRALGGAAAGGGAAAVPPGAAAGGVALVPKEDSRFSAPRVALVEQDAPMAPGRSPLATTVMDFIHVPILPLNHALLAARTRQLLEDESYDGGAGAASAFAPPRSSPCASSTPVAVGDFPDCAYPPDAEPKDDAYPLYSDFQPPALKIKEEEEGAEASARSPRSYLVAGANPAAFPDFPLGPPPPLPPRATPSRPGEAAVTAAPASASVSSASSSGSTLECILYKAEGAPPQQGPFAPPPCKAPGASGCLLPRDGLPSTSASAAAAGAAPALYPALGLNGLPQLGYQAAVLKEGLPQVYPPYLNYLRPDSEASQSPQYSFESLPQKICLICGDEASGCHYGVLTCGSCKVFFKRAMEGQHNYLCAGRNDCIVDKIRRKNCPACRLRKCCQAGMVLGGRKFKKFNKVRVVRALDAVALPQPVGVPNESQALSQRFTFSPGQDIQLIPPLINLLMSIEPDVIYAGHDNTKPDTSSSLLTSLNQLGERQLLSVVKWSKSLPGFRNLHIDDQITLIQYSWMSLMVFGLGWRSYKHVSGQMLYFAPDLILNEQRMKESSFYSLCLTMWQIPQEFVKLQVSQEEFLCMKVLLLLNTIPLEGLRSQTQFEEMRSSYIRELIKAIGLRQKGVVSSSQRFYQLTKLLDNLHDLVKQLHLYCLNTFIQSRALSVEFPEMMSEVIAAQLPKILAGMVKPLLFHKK

With `Cc1c(Cl)c(=O)oc2cc(OP(=O)(OCCCl)OCCCl)ccc12`, the Potency result in [1], in experiment [2], in experiment [4] and in experiment [5] was “inactive” in each case. For the same molecule, the Potency in experiment [3] is 7.5 µM (active).
For `COP(=O)(OC)SCn1c(=O)oc2cc(Cl)cnc21`, the Potency entry in experiment [1], in experiment [2], in experiment [3], in experiment [6] and in [4] was “inactive” throughout. In addition, the outcome in [7] was inactive.
As to `CC(C)CC(C)N` (configuration not stated), the Potency result in experiment [1], in experiment [2], in experiment [3], in experiment [6], in [4] and in experiment [5] was “inactive” throughout. For the same molecule, the Potency result in experiment [8] and in experiment [9] was “inactive” in each case.
As to `C[C@]12CC[C@@H]3c4ccc(OC(=O)N(CCCl)CCCl)cc4CC[C@H]3[C@@H]1CC[C@@H]2O`, the Potency entry in experiment [1], in [2], in [6], in experiment [4], in experiment [5] and in experiment [8] was “inactive” in each case. In addition, in [9], the Potency result was “inactive”. The molecule was classed as inactive in experiment [7].
Consider `O=C(Cl)c1ccc(Cl)cc1`, for which the Potency entry in experiment [1], in experiment [2], in experiment [6], in experiment [10] and in [4] was “inactive” each time. Besides, the molecule was classed as inactive in experiment [7].
As to `ClC1=C(Cl)[C@]2(Cl)[C@H]3[C@H]([C@H]4C=C[C@H]3C4)[C@@]1(Cl)C2(Cl)Cl`, the Potency entry in [1], in experiment [2], in experiment [4], in experiment [5], in experiment [8] and in experiment [9] was “inactive” in each case. The molecule was called inactive in experiment [7].
As to `Fc1ccc(Oc2ccnc3cc(Cl)cc(Cl)c23)cc1`, the Potency result in experiment [1], in experiment [2], in experiment [6] and in experiment [4] was “inactive” throughout. The molecule was classed as inactive in experiment [7].
With `CCCCCCCCCCCCCCCC[n+]1ccccc1`, the Potency is 71.7 µM (active) and 61.1 µM (active) and 60.3 µM (active) in experiment [1]; 50.8 µM (active) and 61.1 µM (active) and 60.3 µM (active) in experiment [6]; 50.8 µM (active) and 54.5 µM (active) in experiment [10]; 43.6 µM (active) [middle of 4 runs] in experiment [4]; 54.2 µM (active) [middle of 4 runs] in experiment [5]; 36.3 µM (active) and inactive in experiment [9]. Also, the Potency result in experiment [2] was “inactive”.
For `CCCSP(=O)(OCC)SCCC`, the Potency result in experiment [1], in experiment [2], in experiment [6], in [4], in experiment [5] and in experiment [8] was “inactive” throughout. The Potency entry in experiment [9] is “inactive”. Besides, the call in experiment [7] was inactive.
Turning to `CCOP(=O)(NC(C)C)Oc1ccc(SC)c(C)c1` (configuration not stated), the Potency result in [1], in [2], in experiment [4], in [5], in experiment [8] and in experiment [9] was “inactive” throughout. In addition, the molecule was classed as inactive in [7].
